PubChem BioAssay AID1950 (The Scripps Research Institute Molecular Screening Center, 2009)
In all, about 300,000 compounds went through this assay and about 1,000 (0.33%) were called active. The entries come from a sample that favours actives as a whole. Unmarked numbers belong to inactive results. Cut-off read from the data, not from the text of the source: active = inhibition above about 28%; inactive = the rest.

Test system: EBNA-1 (Epstein-Barr virus nuclear antigen 1), Human herpesvirus 4
Experiment: EBNA-1 DNA-binding inhibitors, primary screen, biochemical, fluorescence polarization (AID 1950)
Conditions: at 14.8 µM, stronger effect = higher value

Compound	inhibition
COc1ccc(CN2C(=O)CC(Cc3ccc(C)cc3)C2=O)cc1OC (centres undefined)	9.56%
CC(=O)c1cc2c(cc1NC(=O)Cn1nc(-c3ccc(F)cc3)ccc1=O)OCO2	-3.93%
O=C(Nc1cccc(NC(=O)c2ccc(Br)cc2)c1)c1ccccc1	28.3% (active)
CCOC(=O)Cc1csc(NC(=O)COc2ccc3c(C)cc(=O)oc3c2)n1	-2.07%
Cc1ccn2c(=O)nc(SCC(=O)NCc3ccc(F)cc3)nc2c1	-14.5%
CCN(CC)c1ccc2cc(C(N)=O)/c(=N\NC(=O)c3ccncc3)oc2c1	9.01%
CC(C)C[C@H]1CN=C(Nc2ccccc2)N1CC1CCCCC1	0.22%
CC1=NCCN1S(=O)(=O)c1cccc([N+](=O)[O-])c1	-6.19%
COc1ccc(CCn2c(NCCCN3CCOCC3)nc3c2c(=O)[nH]c(=O)n3C)cc1	5.1%
CSCCC(NS(=O)(=O)c1ccc2c(c1)oc(=O)n2C)C(=O)NCc1ccccc1 (centres undefined)	1.42%
CC(=O)N(C)c1ccc(NC(=O)C(F)(F)F)cc1	-11.5%
COc1ccc(C(=O)Nc2ccccc2C(=O)N/N=C/c2ccc(O)c(OC)c2)cc1	6.06%
O=[N+]([O-])c1cc(S(=O)(=O)Nc2cccc(Cl)c2)ccc1N=Nc1c(O)[nH]c2ccccc12	-1.48%
COc1cccc(N(CC(=O)Nc2cccc(F)c2)S(C)(=O)=O)c1	-2.72%
Nc1cc(N)nc(SCc2cccc(F)c2)n1	-19.7%
O=C(N/N=C/c1ccc(O)cc1)/C(=C/c1ccc([N+](=O)[O-])cc1)NC(=O)c1ccccc1	11.3%
Cc1ccc(-c2nn(-c3ccccc3)cc2/C=C2\SC(=S)N(CCCCCC(=O)O)C2=O)o1	29.3% (active)
COc1cc(Nc2nc3ccc(Cl)cc3n3cnnc23)cc(OC)c1OC	2.08%
Cc1ccc(C(=O)NNC(=O)c2cccs2)cc1	-0.94%
Cc1ccc(-c2nc(SCC(=O)Nc3ccccc3OC(F)F)c3c(C)c(C(=O)O)sc3n2)cc1	29.7% (active)
CCCCNC(=O)CSc1nc2ccc(NC(=O)CSc3nnc(COc4ccccc4C)n3C)cc2s1	-11.7%
COc1ccc(C(=O)CSc2nnc(NC(=O)C3CC(=O)N(c4cccc(OC)c4)C3)s2)cc1 (centres undefined)	51.4% (active)
O=C(OCC1O[C@@H](OC(=O)c2cc(O)c(O)c(O)c2)[C@@H](OC(=O)c2cc(O)c(O)c(O)c2)[C@@H](OC(=O)c2cc(O)c(O)c(O)c2)[C@@H]1OC(=O)c1cc(O)c(O)c(O)c1)c1cc(O)c(O)c(O)c1 (some centres undefined)	36.5% (active)
NC(=O)c1ccc(NC(=O)COC(=O)c2ccc([N+](=O)[O-])cc2)cc1	7.68%

Compound	inhibition
Cc1ccc(-n2c(C)cc(/C=C(\C#N)C(=O)NCC3CCCO3)c2C)cc1 (centres undefined)	7.66%
CC/C(O)=C1\C(=O)CC(C)(C)CC1=NCCc1nc2ccccc2[nH]1	0.38%
COC(=O)c1sc(NC(=O)c2ccc(OC)cc2OC)nc1C	5.25%
CCOc1ccc(N=C2NC(=O)S/C2=C\c2ccc(O)cc2)cc1	22%
CC(=O)c1cc(-c2ccccc2)[nH]c1N1CCCC1	-8.66%
O=C(Nc1ccc2ccccc2c1)Nc1ccc2snnc2c1	103% (active)
COc1cccc(CNn2cn[nH]c2=S)c1OCc1ccccc1	7.14%
COC(=O)c1ccc(CSc2nc3ccccc3c(=O)n2-c2cccc(OC)c2)o1	-0.73%
Cc1ccc(O)c(-c2cc(C(=O)NCc3ccccc3)[nH]n2)c1	30.8% (active)
Nc1nc(SCC(=O)Nc2ccc(Cl)cc2C(F)(F)F)n[nH]1	-6.65%
COc1ccc(-c2ccc(Nc3ccc(S(=O)(=O)N4CCCC4)cc3)nn2)cc1OC	61.7% (active)
Cc1cccc(NC(=O)Cn2c(=O)n(Cc3ccccc3)c(=O)c3c(C)c(C)sc32)c1	79.6% (active)
CCN(CC)S(=O)(=O)c1ccc(NC(=O)CN(c2cccc(F)c2)S(C)(=O)=O)cc1	-22.3%
O=C(Nc1cccc(NC(=O)c2cccc(F)c2)c1)c1ccccc1	-2.13%
CCCCNC(=O)c1onc(CSc2cccc(OC)c2)c1C(=O)O	8.58%
O=C(NCc1ccccc1)C1=C[C@@H](c2ccccc2)C[C@@H](OCCCCO)O1	-2.36%
COc1ccc(NC(=O)C2C3CCC(O3)C2C(=O)O)cc1OC (centres undefined)	5.36%
Cc1ccc(NC(=O)c2cc(-c3ccccc3O)n[nH]2)cc1C	-0.09%
O=C(Cc1ccccc1)Nc1cccc(NC(=O)c2ccccc2)c1	-12.9%
CCOc1ccc(C(=O)NC(=S)Nc2ccc(N3CCOCC3)c(Cl)c2)cc1[N+](=O)[O-]	7.49%
C/C(=N\NC(=S)NCc1ccccc1)c1ccc(Cl)cc1	-0.89%
CCc1ccc(NC(=O)Nc2ccncc2)cc1	-0.73%
O=C(NC1CCCC1)C(c1ccccn1)N(C(=O)c1csnn1)C1CCCC1 (centres undefined)	2.45%
COCCNC(=O)c1onc(CSc2cccc(C)c2)c1C(=O)O	-0.97%

Compound	inhibition
CCn1c(/C=C/Nc2ccccc2)[n+](CC)c2ccc(C(=O)OCC(F)(F)F)cc21	-1.72%
COc1ccc(C23NCCN2C(=O)c2ccccc23)cc1 (centres undefined)	-4.33%
Cc1nonc1NC(=O)c1oc2ccccc2c1C	1.17%
COc1cccc(-n2c(SCC(=O)c3c[nH]c4ccccc34)nc3ccccc3c2=O)c1	46.8% (active)
CC(=O)CC[C@@H](C)O[C@@H]1OC(C)[C@H](O)CC1O (some centres undefined)	4.39%
CCN(CC)Cc1csc2ccc(Br)cc12	5.3%
Nc1ccc(S(=O)(=O)Nc2nccc(/C=C/c3ccc(Br)s3)n2)cc1	40.2% (active)
COc1ccc(N(C)C(=O)C2CCN(S(=O)(=O)c3cccc4nsnc34)CC2)cc1	-5.5%
N#Cc1c(NC(=O)CCCl)sc2c1CCCCC2	-14.9%
CC(C)Nc1nc(N(c2ccccc2)c2ccccc2)nc(-n2ccnc2)n1	1.21%
COc1ccc(CCn2c(NN=C3CCCC3)nc3c2c(=O)[nH]c(=O)n3C)cc1	1.13%
COc1ccc(C(=O)N[C@H](C(=O)NCc2ccccc2)C(C)C)cc1	5.98%
CC(=O)N1CC(C)c2scc(C)[n+]2-c2ccccc21 (centres undefined)	0.91%
Cc1cc(Nc2ccc(Br)cc2)nc2ccccc12	-8.6%
CC(=O)Nc1ccc(S(=O)(=O)Nc2nccc(/C=C/c3ccccc3F)n2)cc1	3.71%
CCCn1c(N)c(C(=O)CSc2nc3ccccc3c(=O)n2-c2ccc(OC)cc2)c(=O)[nH]c1=O	5.25%
COc1ccc(CCNC(=S)N2CCN(S(=O)(=O)c3ccc(Cl)cc3)CC2)cc1	7.36%
Cc1nc2ccc(S(=O)(=O)N(C)CC(=O)NC(C)c3ccccc3)cc2s1 (centres undefined)	-7.08%
CCC(=O)c1ccc(OC(=O)/C=C/c2cc(OC)c(OC)c(OC)c2)cc1	6.75%
O=C(CC(=O)N/N=C\c1cccc(Cl)c1Cl)NCc1ccccc1	0.69%
CCC1CCCCN1C(=O)CSc1nc2c(c(=O)n1C)SC(C)C2 (centres undefined)	-3.4%
O=C(NCCOc1cccnc1)c1ccc(OC2CCN(Cc3ccccn3)CC2)cc1	6.33%
CC(=O)NNC(=O)c1csc(Cc2c(Cl)sc3ccc(Cl)cc23)n1	-5.11%
Cc1[nH]c(C)c(S(=O)(=O)N2CCC(C)CC2)c1C(=O)N1CCCC1	14.2%

Compound	inhibition
COc1ccc(-c2nonc2NC(=O)c2oc3ccc(F)cc3c2C)cc1OC	34.8% (active)
COc1cccc(N2CC(C(=O)Nc3c(C)cccc3C)CC2=O)c1 (centres undefined)	-0.66%
N#Cc1ccc(N2Cc3ccccc3/C2=N/C(=O)Nc2ccc(Cl)cc2)cc1	73.5% (active)
CC(C)CNC(=O)C(=O)Nc1ccc(N(C)C)cc1	-3.03%
COc1ccc(C(C(=O)NCc2ccccc2)N(Cc2cccs2)C(=O)c2cnccn2)cc1 (centres undefined)	4.32%
CCOC(=O)C1=C(C)Nc2nc3ccccc3n2C1c1cccs1 (centres undefined)	3.55%
COc1ccc(Cc2nnc(NC(=O)c3ccc(OC)cc3OC)s2)cc1	-11.6%
Cc1cc2nc3n(c2cc1C)CC1CC(C(=O)NCCC(C)C)N(C)C31 (centres undefined)	-5.15%
CN(C)CCOc1cccc(Br)c1	2.94%
NC(=O)C(Cc1ccccc1)NC(=O)C12CC3CC(CC(C3)C1)C2 (centres undefined)	3.55%
CCCCNC(=O)CSc1nc2ccc(NC(=O)CSc3nnc(N)s3)cc2s1	6.23%
COC(=O)c1ccccc1NC(=O)CSc1nc2c(c(=O)[nH]1)CCC2	-3.59%
C=CCN(C(=O)Nc1ccc2oc(C)nc2c1)c1ccccc1	14.4%
Cc1ccc2nc(-c3ccc(NC(=O)CN(C)S(=O)(=O)c4ccccc4)cc3)sc2c1	72.6% (active)
O=C(Nc1ccc(C2CC2(Cl)Cl)cc1)c1cccc([N+](=O)[O-])c1 (centres undefined)	-4.52%
O=C(Nc1cccc(O)c1)c1ccc(C(=O)c2ccccc2)o1	10.1%
CCCCCCCCCCCCC(NC(C)=O)(C(=O)OCC)C(=O)OCC	-7.56%
COC(=O)CSc1nc(C)c2ccc(OC)cc2n1	78.5% (active)
CCN(CC)CCN1C(=O)C2C(C(=O)Nc3ccc(Br)cc3)C3C=CC2(O3)C1C(=O)NC1CCCCC1 (centres undefined)	5.67%
CCOc1[nH]n(-c2ccc(Cl)cc2)c(=O)c1C=Nc1ccc(O)cc1	36.6% (active)
COc1cc(NC(=O)CN(C)S(=O)(=O)c2ccc3nc(C)sc3c2)cc(OC)c1	1.78%
CC1CCCN(S(=O)(=O)c2ccc(-c3ccc(=O)[nH]n3)o2)C1 (centres undefined)	-20.5%
